Assay results taken from PubChem BioAssay AID1463 (National Center for Advancing Translational Sciences (NCATS), 2008).
Values joined by “and” are separate entries in the source; they are usually repeats but may differ in a detail not shown here. Equal values may be shown once. Hit rate of the full screen: of about 280,000 compounds, about 2,600 (0.93%) were called active. Inconclusive results (about 8%) are left out. The call rests on the fitted dose curve; in most records, active means well fitted curve in the direction sought with a large enough effect; inconclusive means small, poorly fitted or top-dose-only effect; inactive means flat fitted curve, though single readings scatter. The list comes from a sample in which actives are over-represented; it also holds similar structures and randomly drawn compounds. A call without a number means that no potency is given here.

Assay: Counterscreen qHTS for Inhibitors of Tau Fibril Formation, Fluorescence Polarization; further: nearly all actives have a fitted effect of over 55% in size
Settings: tau K18 P301L (four-repeat tau fragment) Alexa594 fluorescence, heparin fibrillization; series mostly up to 57.7 µM
Source text: NIH Molecular Libraries Probe Production Network [MLPCN]
NIH Chemical Genomics Center [NCGC]
Assay Provider: Carlo Ballatore, University of Pennsylvania
The microtubule-associated protein tau is an abundant protein in the axons of neurons that stabilizes microtubules. With its ability to modulate microtubule dynamics, tau contributes directly or indirectly, to key structural and regulatory cellular functions. Particularly important is the influence tau exerts on axonal transport, which allows signaling molecules, trophic factors and other essential cellular constituents to travel along the axons. Under pathological conditions, tau becomes sequestered into insoluble aggregates called neurofibrillary tangles. This phenomenon is believed to have pathological consequences by promoting axonal transport deficits that ultimately lead to synaptic dysfunction and neuronal loss. To identify inhibitors of tau aggregation, a heparin-induced tau fibril formation assay was used that employed a recombinantly expressed fragment of tau, K18 (Q242-E372), bearing a P301L mutation (Gustke et al. 1994; Hong et al. 1998). […] Total fluorescence (555 nm excitation and 632 nm emission) was measured to identify fluorescent or absorbent compounds at this wavelength. Such compounds may be artifacts that interfere with the Alexa 594 Tau fluorescence polarization assay.
Gustke, N., B. Trinczek, et al. (1994). "Domains of tau protein and interactions with microtubules." Biochemistry 33(32): 9511-22.
Hong, M., V. Zhukareva, et al. (1998).
Li, W. and V. M. Lee (2006). "Characterization of two VQIXXK motifs for tau fibrillization in vitro." Biochemistry 45(51): 15692-701.
von Bergen, M., S. Barghorn, et al. (2001). "Mutations of tau protein in frontotemporal dementia promote aggregation of paired helical filaments by enhancing local beta-structure." J Biol Chem 276(51): 48165-74.
NCGC Assay Protocol Summary:
For screening, 2 uL/well human K18 P301L (15 uM unlabeled and 0.24 uM Alexa 594-labeled tau final concentrations) in reagent buffer (100 mM sodium acetate pH 7) was dispensed into black solid 1536-well plates (Grenier) using a solenoid-based dispenser. Following transfer of 23 nL compound or DMSO vehicle by a pin tool, 2 uL/well heparin (20 uM final concentration) in reagent buffer was added and the plate centrifuged 15 s at 1000 RPM. Plates were incubated 6 hr at 37 C and then 1 uL/well ThT (30 uM final concentration) was added. After a 1 hr ambient incubation, the plates were read by an Envision (Perkin Elmer) to monitor Alexa 594 FP (555 nm excitation and 632 nm emission).
Keywords: NIH Roadmap, MLPCN, MLI, MLSMR, NCGC, qHTS, tau, tauopathies, Alzheimer's disease, fibril, neurodegeneration, aggregation
Potency means the concentration at half of the fitted maximal effect; tags describe the fitted curve by direction and shape or compound fluorescence and quenching.

Structure (SMILES) | Potency
CSc1nc(-c2ccccc2)nc(C(Cl)Cl)n1 | inactive
Cc1c(O)cc(O)c2c(=O)c(-c3ccc(O)cc3)coc12 | inactive
CCc1ccccc1NS(=O)(=O)c1ccc2nc(-c3ccccc3)[nH]c2c1 | inactive
Cn1c(=O)c2c(nc(N/N=C/c3cccs3)n2Cc2ccc(Br)cc2)n(C)c1=O | 14.1 µM [quencher] (active)
Oc1ccc(CNc2ccccc2O)cc1 | 17.8 µM [quencher] (active)
CC(C)(C)c1ccc(NC(=O)NCc2ccco2)cc1 | inactive
CCc1cc2c(cc3c(=O)n(CC(=O)N4CCN(c5cc(Cl)ccc5C)CC4)ncn32)s1 | inactive
COc1ccc(N2CCN(c3ccc([N+](=O)[O-])cc3Cl)CC2)cc1 | inactive
COc1ccc(-c2c(C)cc3oc(=O)cc(-c4ccccc4)c3c2C)cc1OC | inactive
Cc1c(C(=O)Nc2cccc(Cl)c2)oc2ccc(S(=O)(=O)N3CCOCC3)cc12 | inactive
O=C(COC(=O)c1c2c(nc3ccccc13)/C(=C\c1cccs1)CCC2)Nc1ccccc1Cl | inactive
CC(=O)NCCc1nc2cc(NC(=O)c3ccccc3)ccc2n1C | inactive
Oc1ccc(N2CCN(C(=S)NCc3ccccc3)CC2)cc1 | inactive
CN(c1ccccc1)c1nc(N)c([N+](=O)[O-])c(NCc2ccco2)n1 | inactive
CCOc1ccc(-n2c(SCC(=O)NCc3ccccc3)nc3n[nH]c(C)c3c2=N)cc1 | inactive
Cc1ccc(Oc2c(C(F)(F)F)oc3c(CN4CCCCC4)c(O)ccc3c2=O)cc1 | inactive
NC(=S)N/N=C/c1ccc([N+](=O)[O-])cc1 | inactive
COc1ccc2nc(Nc3nc(-c4ccncc4)cs3)sc2c1 | 17.8 µM [quencher] (active)
COc1ccc(NC(=O)CSc2nc3ccccc3[nH]2)cc1 | inactive
Cc1nc(N2CCC(C)CC2)c2c(C)c(C(=O)Nc3cc(F)ccc3C)sc2n1 | inactive

Structure (SMILES) | Potency
O=C(CC1N=C2c3ccccc3N=C(SCc3cccc(Cl)c3)N2C1=O)NCc1ccc2c(c1)OCO2 (stereo not given) | inactive
CC(C)(C)OC(=O)N1CCC(c2c(C(=O)N3CCN(c4cccc(Cl)c4)CC3)cnn2-c2cccc(Cl)c2)CC1 | inactive
Cc1cc(O)ccc1-c1cnc2ccccc2n1 | inactive
COc1ccc(-n2nc(C(=O)NCCc3ccc(Cl)cc3)c3c4ccccc4n(C)c3c2=O)cc1Cl | inactive
Cc1ccc(C)c(N2CCN(C(=O)Cn3ncc4c(=O)oc5ccc(C)cc5c43)CC2)c1 | inactive
Cc1ccc(NC(=O)c2cc(-c3ccc(C)o3)nc3ccccc23)nc1 | inactive
Cc1ccc(CN2CCc3nc(N4CCN(C)CC4)ncc3C2)cc1 | inactive
CCc1ccc(NC(=O)c2cnc3c(-c4ccccc4)c(C)nn3c2C)cc1 | inactive
CCCNC(=O)C1CCC(Cn2c(=O)c3sccc3n(Cc3ccccc3F)c2=O)CC1 (stereo not given) | inactive
COc1cc(NC(=O)c2cncc(-c3ccc(C#N)cc3)c2)cc(C(=O)Nc2cccc(C(F)(F)F)c2)c1 | inactive
CC[C@@H]1Cc2cc(O)ccc2C2=C1c1ccc(O)cc1C[C@H]2CC | 5.01 µM [quencher] (active) and 10 µM [quencher] (active)
CC(CCCc1ccccc1)NC(=O)c1nn(-c2ccc(Cl)cc2)nc1CO (stereo not given) | inactive
COc1cccc(/C=N/Nc2cc(C)nc(-c3ccccc3O)n2)c1O | 8.91 µM [quencher] (active)
CN(c1ccc(OCC(=O)OCC(=O)Nc2cccc([N+](=O)[O-])c2)cc1)S(=O)(=O)c1ccc(F)cc1 | 10 µM [quencher] (active)
O=[N+]([O-])c1ccc(N/N=C/c2ccccc2)cc1 | 8.91 µM [quencher] (active)
CN(C)c1cc2c(Nc3ccc4c(cnn4Cc4ccccc4)c3)ncnc2cn1 | 7.08 µM [quencher] (active)
CCNC(=O)N1c2ccccc2Sc2ccccc21 | inactive
O=C(CN1CCN(CC(=O)Nc2ccc3c(c2)OCO3)CC1)Nc1ccc(F)cc1 | inactive
CCCCNC(=O)CCNC(=O)c1ccc(C(C)(C)C)cc1 | inactive
Cc1cccc(N2CCN(C(=O)CCSCc3ccccc3F)CC2)c1C | inactive

Structure (SMILES) | Potency
COc1ccc(CNc2nc(-c3ccc(Cl)cc3)nn2C(=O)c2ccccc2)cc1 | inactive
CCc1ccc(NC(=O)Cn2nc(C)c([N+](=O)[O-])c2C)cc1 | inactive
COc1ccc2nc(Nc3nc4ccc(NC(C)=O)cc4s3)sc2c1 | 12.6 µM [quencher] (active)
Cc1ccc(NC(=O)Nc2sc3nc4n(c(=O)c3c2C)CCC(C)CC4)c(Cl)c1 (stereo not given) | 7.08 µM [quencher] (active)
NC(=O)c1ccc(NC(=O)COC(=O)c2c3c(nc4ccccc24)/C(=C\c2ccc4c(c2)OCO4)CCC3)cc1 | 8.91 µM [quencher] (active)
O=C(N/N=C/c1ccc([N+](=O)[O-])cc1)C(=O)N1CCCC1 | inactive
Fc1ccc(CN2CCc3nc(Nc4ccccc4)ncc3C2)cc1F | inactive
O=C(Nc1cccc(C(F)(F)F)c1)c1cnccn1 | inactive
CCN1/C(=C/c2ccc3ccc(C)cc3[n+]2CC)Sc2ccccc21 | inactive
Clc1ccc(Nc2ncnc3c2nnn3Cc2ccccc2)cc1 | inactive
CC1CCC(N2CC(=O)N(CCC3=CCCCC3)C(c3ccc(F)cc3)C2=O)CC1 (stereo not given) | inactive
CCN(CC)CCNC(=O)Cn1ncc2c3ccccc3n(Cc3ccccc3C)c2c1=O | inactive
Cc1ccc(C(=O)NNC(=O)c2cc3cc4ccccc4nc3s2)cc1 | inactive
CCn1cc(NC(=O)Nc2ccc(OC)c(OC)c2)c(C(N)=O)n1 | inactive
O=C(CSc1nc(-c2cccc(F)c2)[nH]c1-c1ccccc1)Nc1ccc2c(c1)OCO2 | 8.91 µM [quencher] (active)
Cc1ccccc1CNC(=O)c1ccc(NC(=O)N2CCCCc3ccccc32)cc1 | inactive
CCc1ccc(S(=O)(=O)Nc2cc3c(C(=O)OCc4ccccc4)c(C)oc3c3ccccc23)cc1 | inactive
CCS(=O)(=O)N1CCc2cc(C(=O)N3CCN(c4ccccc4OC)CC3)ccc21 | inactive
COc1cccc(/C=N\NC(=O)C2=NNC(=O)C2C)c1O (stereo not given) | inactive
CCCN(CCC)S(=O)(=O)c1ccc(C(=O)Nc2sc3c(c2C(=O)OC)CCN(CC)C3)cc1 | inactive
